Screen size: about 1,200 compounds; about 210 (18%) were called active. No stated cut-off is given here; in the data, active means inhibition above about 30%; inactive means the rest. These entries were drawn from the full list.
Test: fluorescence readout artefact check – biochemical, HTRF, uHTS, artefact control for SUMOylation inhibitor project, confirmation (AID 2069)
Details: HTRF interference counterscreen, at 35 µM, stronger effect = higher value

SMILES	inhibition
NC(=S)n1[nH]c(-c2ccc([N+](=O)[O-])cc2)c(N=Nc2cccc(Cl)c2)c1=O	10.7% (inactive)
Cc1ccc(-c2nn(-c3ccccc3)cc2/C=C2\SC(=S)N(CCCCCC(=O)O)C2=O)o1	37% (active)
O=c1c(C(c2ccccc2)c2c(O)sc3ccccc3c2=O)c(O)sc2ccccc12	4.95% (inactive)
O=C(/C=C/c1ccco1)NC(=S)Nc1ccc(O)c(-c2nc3ccccc3s2)c1	9.4% (inactive)
COc1cc(OC)cc(-c2nc(-c3ccccc3)no2)c1	-17.7% (inactive)
O=C(N/N=C/c1ccc([N+](=O)[O-])o1)c1cc2c(ccc3ccccc32)o1	20.9% (inactive)
Cc1ccc(C(=O)N[C@H](C(=O)Nc2cc(Cl)cc(Cl)c2)C(C)C)cc1	3.15% (inactive)
COC1=C(Nc2ccccc2)C(=O)c2ccccc2C1=O	-14.2% (inactive)
COc1ccc2oc(=O)c(C(=O)NCC3CCCO3)cc2c1 (stereo unspecified)	40.9% (active)
O=C(CN1C(=O)CSC1=O)Nc1ccc(C(=O)O)cc1	1.7% (inactive)
N#CC(c1nc2ccccc2nc1N1CCCC1)S(=O)(=O)c1cccs1 (stereo unspecified)	-0.1% (inactive)
S=c1[nH]nc(-c2cc(-c3ccccc3)n[nH]2)n1/N=C/c1cccc(Cl)c1	-8.55% (inactive)
CCCCn1c(NS(=O)(=O)c2ccccc2)c(S(=O)(=O)c2ccc(C)cc2)c2nc3ccccc3nc21	16.1% (inactive)
CCOc1ccccc1Oc1c(C)oc2c(CN3CCN(C)CC3)c(O)ccc2c1=O	40.3% (active)
Nc1ccc2c(c1)C/C(=C/c1ccco1)C2=O	62.9% (active)
O=C(N/N=C/c1cc(Br)cc(Br)c1O)c1ccncc1	12.4% (inactive)
COCCCNC(=O)c1c(N)n(-c2ccccc2)c2nc3ccccc3nc12	33.6% (active)
N#Cc1c(-c2ccccc2)nc(SCC(=O)N2c3ccccc3Sc3ccccc32)[nH]c1=O	15.3% (inactive)
CCCCCCC(C)OC(=O)c1ccccc1C(=O)O (stereo unspecified)	3.05% (inactive)
Nc1ccc2oc(-c3cccs3)nc2c1	37.1% (active)
COc1ccccc1-n1cnc2c(c1=O)c1nc3ccccc3nc1n2-c1ccc(C)c(C)c1	2% (inactive)
Cc1ccc(S(=O)(=O)c2cc3c(=O)n4ccccc4nc3n(Cc3ccco3)c2=N)cc1	-2.55% (inactive)
O=c1c2cc(N3CCOCC3)ccc2[nH]c(=S)n1CC1CCCO1 (stereo unspecified)	55.1% (active)
CCOc1ccc(-n2c(SCC(=O)Nc3ccc(CC)cc3)nc3n[nH]c(C)c3c2=N)cc1	23.6% (inactive)
N#Cc1c2nc3ccccc3nc2n2cc(NC(=O)c3ccc(F)cc3)ccc12	3% (inactive)
Cc1cc2c(NC(=O)Nc3ccc(C(C)(C)C)cc3)cccc2nn1	18.8% (inactive)

From PubChem BioAssay AID2069 (Sanford-Burnham Center for Chemical Genomics, 2009)
